mHTT CaM bind – disrupts binding of mutant huntingtin to calmodulin. 3.6% of 190,000 active. inhibition, % at 15 µM. AlphaScreen His-mHTT/GST-CaM binding, luminescence. P42858;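 note: 0% = both proteins with DMSO and 100% = one protein alone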
Pf apPOL block – Pf-apPOL DNA polymerase inhibition | Recombinant Pf-apPOL, molecular beacon fluorescence, 1.5 h | inhibition, % at 10 µM | 0.25% of 210,000 active
* hit, by the source's call; ! = not active in a repeat. The entries come from a sample that favours hits as a whole. Cut-off read from the data, not from the text of the source: active = inhibition above about 50%; inactive = the rest.

For CCOc1ccc(C(=O)N2CCc3c(c(C(=O)NCc4ccccc4)nn3C)C2)cc1 the results were mHTT CaM bind -16.8 and Pf apPOL block -11.3.
Screening COc1cc(C(CCN2CCCC(C)C2)c2c(OC)cc(OC)c3c2OC(=O)CC3c2ccc(N(C)C)cc2)cc(OC)c1OC (stereo not drawn) returned mHTT CaM bind 93.2* and Pf apPOL block 7.3.
`COc1ccccc1CN1Cc2cccc3c2[C@@H](CC1=O)[C@H](O)[C@H](O)C3` gave mHTT CaM bind -1.7 and Pf apPOL block -2.9.
Screening COCOCCn1cc(CN2CCS(=O)(=O)N(Cc3ccc(-c4ccccc4)cc3)C(C)C2=O)nn1 (stereo not drawn) returned mHTT CaM bind 58.9* and Pf apPOL block 6.2.
C=CCSc1nnc(-c2ccccc2N)c(=O)[nH]1 was read as mHTT CaM bind 99.1*! and Pf apPOL block -6.5.
`Cc1cc(S(=O)(=O)N2CCC3(C2)C(=O)Nc2ccccc23)ccc1F` (stereo not drawn) gave mHTT CaM bind 96.1* and Pf apPOL block 8.4.
`CCOc1ccc(N=Cc2cc(Br)cc(I)c2O)cc1` gave mHTT CaM bind 2.0 and Pf apPOL block -5.4.
For COc1cc(C2C3=C(CCCC3=O)Nc3nc(-c4ccc(O)cc4)nn32)cc(OC)c1OC (stereo not drawn) the results were mHTT CaM bind 12.3 and Pf apPOL block -2.0.
Screening O=S(=O)(Nc1ccc(Cn2cncn2)cc1)c1cc(F)cc(F)c1 returned mHTT CaM bind -4.3 and Pf apPOL block -2.0.
Cn1ncc(N2CCCC(C(=O)Nc3ccc4c(c3)OCO4)C2)cc1=O (stereo not drawn) was read as mHTT CaM bind 71.9* and Pf apPOL block 20.6.
`COc1ccc(/C=C2/N=C(c3ccc(Cl)c(Cl)c3)OC2=O)c(OC)c1OC` gave mHTT CaM bind 1.0 and Pf apPOL block -2.8.
Screening O=C(Nc1ccccc1C(=O)Nc1cccnc1)c1ccccc1 returned mHTT CaM bind -3.0 and Pf apPOL block 50.6*!.
`CC1CCN(c2ccc(-c3noc(C(=O)NC4CCCCC4)n3)cc2)CC1` gave mHTT CaM bind -9.9 and Pf apPOL block -1.8.
`Cc1ccccc1Cn1c(CN2CCC(C(=O)NCc3ccco3)CC2)cc2ccccc21` gave mHTT CaM bind 86.4* and Pf apPOL block 1.5.
O=C(Nc1cccc(F)c1)c1cc(S(=O)(=O)NCCc2ccccc2)ccc1F was read as mHTT CaM bind 6.0 and Pf apPOL block -3.5.
For COc1ccc(NC(=O)c2cc3n(n2)C(C(F)(F)F)CC(c2ccc(C)cc2)N3)c(OC)c1 (stereo not drawn) the results were mHTT CaM bind 2.0 and Pf apPOL block -3.9.
Cc1cc(Br)ccc1NC(=O)c1c(-c2c(Cl)cccc2Cl)noc1C was read as mHTT CaM bind -13.2 and Pf apPOL block -5.0.
COc1ccc(CC(=O)Nc2ccc(Nc3ccccc3)cc2)cc1OC was read as mHTT CaM bind 62.2* and Pf apPOL block -7.0.
Screening CC(C)NS(=O)(=O)c1ccc2[nH]c3nc(SCC(=O)NCc4cccs4)nnc3c2c1 returned mHTT CaM bind 12.0 and Pf apPOL block -10.6.
For CCC(C)NC(=O)C1c2cc(OC)c(OC)cc2C(=O)N(C)C1c1cccnc1 (stereo not drawn) the results were mHTT CaM bind -5.0 and Pf apPOL block -3.5.
`COCCNC(=O)C1CCN(Cc2cc3ccccc3n2Cc2ccccc2Cl)CC1` gave mHTT CaM bind 83.4* and Pf apPOL block -0.4.
CC(=O)Nc1ccc(S(=O)(=O)Nc2ccc(Nc3ccccc3)cc2)cc1 was read as mHTT CaM bind 83.2* and Pf apPOL block 0.8.
For COc1nn(C)cc1C(=O)Nc1nnc(COc2ccccc2)o1 the results were mHTT CaM bind 65.7* and Pf apPOL block -6.6.
`O=C(c1ccco1)N1CCCC(c2ccnc(Nc3ccccc3F)n2)C1` (stereo not drawn) gave mHTT CaM bind 56.3* and Pf apPOL block 0.7.
`Cn1c(N2CCCC(C(=O)Nc3cccc(C(F)(F)F)c3)C2)cc(=O)n(C)c1=O` (stereo not drawn) gave mHTT CaM bind 3.2 and Pf apPOL block -2.7.
Screening COc1cc(CN2CCN(c3ccc([N+](=O)[O-])cc3)CC2)cc(I)c1O returned mHTT CaM bind 42.0 and Pf apPOL block -6.7.
For COc1ccc(Nc2nccc(C3CCCN(C(=O)c4ccc(C#N)cc4)C3)n2)cc1 (stereo not drawn) the results were mHTT CaM bind 12.3 and Pf apPOL block -4.6.
O=C(NCc1n[nH]c(=O)c2ccccc12)c1cccc2ccccc12 was read as mHTT CaM bind -8.2 and Pf apPOL block -2.3.
For O=C(O)C12CC3CC(CC(O)(C3)C1)C2 the results were mHTT CaM bind -4.4 and Pf apPOL block -11.6.
Cc1cccc(-n2nc3c(c2NC(=O)C2CCCC2)CSC3)c1C was read as mHTT CaM bind 23.0 and Pf apPOL block -4.7.
For O=c1oc2ccc(Br)cc2cc1C1=Nn2c(nnc2-c2ccccc2)SC1 the results were mHTT CaM bind 5.0 and Pf apPOL block -5.4.

Compound activity as filed in PubChem BioAssay.
